According to PubChem BioAssay (NCI):
This is part of a sample that, as a whole, favours compounds with a hit. Of some 79,000 tested, about 15% had one in any assay. No stated cut-off is given here; in the data, active means growth inhibition above about 70%; inactive means the rest.

What was measured:
[1] = NCI Yeast Anticancer Drug Screen. Data for the rad50 strain (AID 155);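 further: 0% = growth of vehicle-only cultures of the same strain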; details: S. cerevisiae rad50 strain growth inhibition; at 50.0 µM; active compounds read high
Procedure, shortened: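 DNA repair mutant yeast, compound exposure, growth read-out; inhibition is taken relative to vehicle.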

[2] = NCI Yeast Anticancer Drug Screen. Data for the mec2-1 strain (AID 157); details: S. cerevisiae mec2-1 strain, at 50.0 µM, active compounds read high
Procedure, shortened: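 Yeast mec2-1 mutant treated with compound. Readout: growth inhibition vs vehicle controls.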

[3] = NCI Yeast Anticancer Drug Screen. Data for the sgs1 mgt1 strain (AID 161);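 further: 0% = growth of cultures given vehicle only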; details: S. cerevisiae sgs1 mgt1 strain, at 50.0 µM, active compounds read high
Procedure, shortened: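 Read-out: growth inhibition vs vehicle controls. Cells: mutant yeast strain deficient in DNA damage repair.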

[4] = NCI Yeast Anticancer Drug Screen. Data for the cln2 rad14 strain (AID 165);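 further: 0% = growth equal to vehicle treated cultures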; details: S. cerevisiae cln2 rad14 strain, at 50.0 µM, active compounds read high
Procedure, shortened: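 cln2 rad14 yeast strain; compound exposure; growth inhibition read vs vehicle controls.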

[5] = NCI Yeast Anticancer Drug Screen. Data for the bub3 strain (AID 167); details: S. cerevisiae bub3 mutant strain, at 50.0 µM, active compounds read high
Procedure, shortened: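 In this screen, a yeast mutant lacking normal mitotic checkpoint function is challenged with compound. Relative growth versus vehicle gives the inhibition value.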

[6] = NCI Yeast Anticancer Drug Screen. Data for the mlh1 rad18 strain (AID 175); details: S. cerevisiae mlh1 rad18 strain growth inhibition; at 50.0 µM; active compounds read high
Procedure, shortened: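 Yeast w/ defined DNA-repair lesions; compound exposure; growth vs vehicle controls → % inhibition.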

Measured: growth inhibition

COc1ccc(/C=C2\CCC(C)(CN(C)C)C2=O)cc1 (stereo unspecified)
inactive: [1] 36.5% | [2] 14.6% | [3] 8.15% | [4] 21.1% | [5] 4.35% | [6] 43%

CCCC(O)C(C)(C)C (stereo unspecified)
inactive: [1] -35.7% | [2] -67.5% | [3] -51.6% | [4] -11.2% | [5] -43.5% | [6] -42%

C=C(C)[C@@H]1CC[C@@H]2C(=CC[C@]3(C)C([C@H](C)CC/C=C(/C)C(=O)O)CC[C@@]23C)[C@@]1(C)CCC(=O)O (stereo partly specified)
inactive: [1] 15.6% | [2] -4.95% | [3] -0.85% | [4] 14.4% | [5] 4.05% | [6] -63.2%

OC1(c2ccccc2)CCCN(Cc2ccccc2)C1 (stereo unspecified)
inactive: [1] 3.75% | [2] 7% | [3] 6.6% | [4] -17.4% | [5] 14.6% | [6] 15.8%

CC(=O)Oc1cc(OC(C)=O)c2c(c1)OC(c1ccc(OC(C)=O)c(OC(C)=O)c1)CC2=O (stereo unspecified)
inactive: [1] 21.4% | [2] 3.8% | [3] 18.3% | [4] 3.95% | [5] 3.85% | [6] 28%

O=C(/C=C/c1cccc2ccccc12)c1ccccc1Cl
inactive: [1] 52.9% | [2] -9.25% | [3] 7.65% | [4] 16.9% | [5] -6.65% | [6] 35.2%

C=CCC(OCCC)c1ccc2c(c1)OCO2 (stereo unspecified)
inactive: [1] -7.1% | [2] 0.6% | [3] -0.65% | [4] 5.05% | [5] 3.4% | [6] -12.6%

O=[N+]([O-])c1ccccc1S(=O)(=O)NC1c2ccccc2Oc2ccccc21
inactive: [1] 31.9% | [2] 28.3% | [3] 19.4% | [4] 2.75% | [5] -0.8% | [6] 43.6%

CC(C)/C=N/N(CCOC(=O)Nc1cccc2ccccc12)C(=O)Nc1cccc2ccccc12
inactive: [1] -4.95% | [2] -15.1% | [3] 1.75% | [4] -19.8% | [5] -8.15% | [6] 14.8%

CCCCNC(=O)NC/C(Br)=C/Br
inactive: [1] 1.75% | [2] 5.15% | [3] 1.4% | [4] -3.75% | [5] 1.85% | [6] -5.2%

CCCCCCC(C)OC(=O)CCl (stereo unspecified)
inactive: [1] -0.55% | [2] -6.4% | [3] 2.25% | [4] 6.1% | [5] 1.25% | [6] 0.95%

CCO/C=N\C1=C(C#N)SC2=N/C(=C\c3ccco3)C(=O)N21
inactive: [1] 6.1% | [2] -19.2% | [3] -7.4% | [4] 5.65% | [5] 0.45% | [6] -17.3%

O=C1ON(c2ccccc2)C(c2ccc(OCc3ccccc3)cc2)N1c1ccccc1 (stereo unspecified)
inactive: [1] 42.6% | [2] 14% | [3] 11.8% | [4] 4.35% | [5] 27.5% | [6] 26.8%

CC(=O)O[C@@H]1[C@H]2[C@@H](OC(=O)c3ccccc3)[C@@H](C)C[C@]2(O)[C@H](OC(C)=O)[C@@]2(C)[C@@H]3CC(C)(C)C(=O)[C@]3(OC(C)=O)C[C@@]12C
inactive: [1] 25% | [2] 31.1% | [3] 6.4% | [4] 5.3% | [5] 15.2% | [6] 39.4%

CC1(CC2(c3ccccc3)NC(=O)NC2=O)NC(=O)NC1=O (stereo unspecified)
inactive: [1] -0.55% | [2] -19.6% | [3] 0.9% | [4] 10.6% | [5] 11.8% | [6] 5.65%

COc1ccc2c3c(ccc2c1)C1C(=O)OC(=O)C1CC3 (stereo unspecified)
inactive: [1] -2.6% | [2] 8.6% | [3] 6.5% | [4] -36.6% | [5] -5.95% | [6] 11.2%

N#Cc1nc(COCc2ccccc2)oc1N
inactive: [1] -19.9% | [2] -12.5% | [3] -5.45% | [4] 1.75% | [5] -19.5% | [6] -10.9%

Cc1[nH]n(-c2ccccc2)c(=S)c1C(=O)c1ccccc1
inactive: [1] -11.7% | [2] 1.05% | [3] 2.55% | [4] 1.7% | [5] 2.25% | [6] 0.45%

Oc1ccc(Oc2cc3c(cc2Oc2ccc(O)cc2)-c2nc-3nc3[nH]c(nc4nc(nc5[nH]c(n2)c2cc(Oc6ccc(O)cc6)c(Oc6ccc(O)cc6)cc52)-c2cc(Oc5ccc(O)cc5)c(Oc5ccc(O)cc5)cc2-4)c2cc(Oc4ccc(O)cc4)c(Oc4ccc(O)cc4)cc32)cc1
inactive: [1] -94.7% | [2] -56.7% | [3] -119% | [4] -99.7% | [5] -80.5% | [6] -104%

O=C(NCCN1CCOCC1)c1ccc(I)cc1
inactive: [1] 31.8% | [2] 28.9% | [3] 45% | [4] 38.4% | [5] 32.1% | [6] 43.3%

COC(=O)c1ccccc1N=Cc1ccc(N(CCC#N)S(=O)(=O)c2ccccc2)cc1
inactive: [1] -2.05% | [2] 13.3% | [3] -6.15% | [4] 18.2% | [5] 20.3% | [6] 15.9%

COC(=O)c1cc(C(=O)O)c(=O)n2ccccc12
inactive: [1] 23% | [2] 50% | [3] 32.1% | [4] 53.2% | [5] 35.2% | [6] 41.5%

O=C(C[n+]1ccccc1)c1ccccc1
inactive: [1] 1.75% | [2] -4.4% | [3] -2.4% | [4] -18.5% | [5] 9.45% | [6] 30.7%

COc1cc(/C=C/C(=O)NCCc2c[nH]c3ccc(O)cc23)ccc1O
inactive: [1] -9.25% | [2] -0.75% | [3] 9.3% | [4] 11.8% | [5] 3.15% | [6] 6.75%

COC(=O)c1c2c(cc3c1CC1(C3)Cc3ccc4c(c3C1=O)CCC4)CCC2 (stereo unspecified)
inactive: [1] 12.5% | [2] 14.4% | [3] -7.35% | [4] -13.8% | [5] -21.1% | [6] -86%

c1ccc2c(c1)ccc1ccc3ocnc3c12
inactive: [1] 6.45% | [2] -0.95% | [3] -3.15% | [4] -6.6% | [5] 9.15% | [6] 10%

COC(=O)N/C(C)=N/OCc1ccccc1
inactive: [1] 1.2% | [2] 0.6% | [3] 4.3% | [4] 8.8% | [5] 15% | [6] -11.7%

O=C(c1ccccc1)c1ccncc1
inactive: [1] 28.2% | [2] -4.4% | [3] -27.2% | [4] -1% | [5] -1.9% | [6] -3.1%

O=c1c(-c2ccccc2)c(O)on1/C=C1/C=CC=N1
inactive: [1] -8.6% | [2] -25.2% | [3] 3.5% | [4] 3.8% | [5] 7.2% | [6] 1.5%

CCc1c2ccccc2cc2ccccc12
inactive: [1] -1% | [2] 1.85% | [3] -16.6% | [4] 9.75% | [5] 1.8% | [6] -5.95%

CC1CC(C)OC(c2ccccc2)O1 (stereo unspecified)
inactive: [1] 19.1% | [2] -1.5% | [3] -2.7% | [4] -20.1% | [5] -5% | [6] 19.7%

Cc1nc(-n2nc(-c3ccccc3)cc2-c2ccccc2)sc1C(=O)CC(=O)C(=O)Nc1ccc(Cl)c(Cl)c1
inactive: [1] 6.15% | [2] -5.55% | [3] 24.6% | [4] 13.8% | [5] 48.5% | [6] 24.8%

C[N+](C)(C)c1ccc2ccccc2n1
inactive: [1] -9.15% | [2] -1.6% | [3] -19.9% | [4] 1.15% | [5] -8.7% | [6] -2.7%

COc1cccc(-c2nsc(=O)o2)c1
inactive: [1] 41.5% | [2] 23.1% | [3] 24.3% | [4] -1.4% | [5] 52.6% | [6] 32.6%

COc1cc(N=Nc2ccccc2)cc(/C=N\NC(=S)Nc2cccc(C)c2)c1O
inactive: [1] 35.2% | [2] 19.9% | [3] 29.8% | [4] 24.9% | [5] -8.15% | [6] 39.7%

CCOC(=O)c1c(C(=O)OCC)c(C)n(/N=N/n2c(C)c(C(=O)OCC)c(C(=O)OCC)c2C)c1C
inactive: [1] 29.3% | [2] 9.75% | [3] 23.6% | [4] 26.3% | [5] -1.45% | [6] 12.8%

c1ccc(C(=C2CCC2)c2c3ccccc3cc3ccccc23)cc1
inactive: [1] -10.1% | [2] 9.4% | [3] -7% | [4] 5.8% | [5] -17.9% | [6] -20.1%

Cc1ccc(NC2=N/C(=C/c3ccco3)C(Cl)=N2)cc1
inactive: [1] -21.5% | [2] -22.1% | [3] 14.5% | [4] -1.8% | [5] 3.8% | [6] -31.9%

Cc1ccccc1C(=O)N1CCOCC1
inactive: [1] -10.9% | [2] 3.7% | [3] -0.1% | [4] -13.4% | [5] 16.1% | [6] 21.4%

OC1CC2COCC2CC1O (stereo unspecified)
inactive: [1] 22.6% | [2] 1.7% | [3] 11.1% | [4] 6.9% | [5] 4.4% | [6] 10%

Cc1ccc2c(c1)N=C(Nc1ccccc1)N=S2(C)=O (stereo unspecified)
inactive: [1] 2.95% | [2] -18.7% | [3] 0.45% | [4] -11.7% | [5] -7.55% | [6] -41.5%
